Screening results deposited in PubChem BioAssay by National Center for Advancing Translational Sciences (NCATS).
ClpP mod: qHTS Assay for Activators of ClpP; ATP-dependent Clp protease proteolytic subunit (Bacillus subtilis (strain 168)), P80244; purified B. subtilis ClpP, FRET peptide cleavage, 20 min; Potency, µM (titrated, usually from 57.5 µM), inactives show top-dose activity change, negative = active; hit rate 1.9% among 340,000; AID 651965, 2013; active = well fitted falling curve with a large enough effect; inconclusive = small, poorly fitted or top-dose-only effect; inactive = no such curve, though single readings can be large or run the other way; note: the source files actives as falling curves though it sought activators and does not explain the sign; nearly all actives have a fitted effect of over 65% in size
Target sequence (P80244 whole entry, looked up): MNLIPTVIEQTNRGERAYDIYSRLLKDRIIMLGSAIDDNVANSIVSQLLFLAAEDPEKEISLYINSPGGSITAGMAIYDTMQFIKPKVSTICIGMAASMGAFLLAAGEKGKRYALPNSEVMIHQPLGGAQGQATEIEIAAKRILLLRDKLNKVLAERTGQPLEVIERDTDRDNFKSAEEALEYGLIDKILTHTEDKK
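Buffer: 100 mM Tris/HCl pH8, 100 mM KCl, 0.05% low protease BSA, 2.5% glycerol, 0.01% Tween-20. ClpP 10 microg/mL final; 20 min RT; delta FRET normalized to ADEP and DMSO controls.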
TDP1 cell CPT: growth inhibition of DT40 Tdp1-/-;hTDP1 cells with camptothecin (screen for TDP1 inhibitors); hit rate 12% among 420,000; Potency, µM (doses to about 46.2 µM), without a hit: at the top dose activity change, negative = growth inhibition, hits mostly inhibitors; AID 686979; chicken DT40 Tdp1-/-;hTDP1 cells + 20 nM CPT, ATP luminescence, 48 h; note: % is set by controls: 0 for no effect and ±100 for the full control effect; nearly all actives have a fitted effect of over 55% in size
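Chicken DT40 Tdp1-/- cells stably complemented with human TDP1 were seeded at 400 cells/well in medium containing 20 nM camptothecin, exposed to pin-transferred compounds, and grown at 37 °C for at least 48 hr. Viability was read as ATP luminescence.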
DT40 TDP1 no CPT: qHTS for Inhibitors of human tyrosyl-DNA phosphodiesterase 1 (TDP1): qHTS in cells in absence of CPT; DT40 Tdp1-/- hTDP1 cells, no CPT, ATP luminescence, 48 h; Potency, µM (titrated, usually from 46.2 µM), inactives show at the highest dose activity change, negative = growth inhibition, hits mostly inhibitors; hit rate 15% among 420,000; AID 686978, 2013; note: % is set by controls: 0 for no effect and ±100 for the full control effect; nearly all actives have a fitted effect of over 55% in size
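Luminescent ATP content (CellTiter-Glo) served as the growth readout. Knockout chicken DT40 cells expressing human TDP1 were exposed to compounds without camptothecin for a minimum 48 hr at 37 °C.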
TDP1 block: blocks human tyrosyl-DNA phosphodiesterase 1; hit rate 0.28% among 350,000; AID 485290; recombinant TDP1, AlphaScreen DNA substrate cleavage; Q9NUW8; Potency, µM (doses to about 130 µM), for inactives: at the top dose activity change, negative = inhibition, usual class: inhibitors; note: % is set by controls: 0 for no effect and ±100 for the full control effect; nearly all actives have a fitted effect of over 40% in size
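Recombinant human Tdp1 (E. coli-expressed, 1 nM final) preincubated with compounds 15 min at room temperature, then 5'-biotin/3'-phosphotyrosine-FITC DNA substrate (15 nM final) added for 5 min. AlphaScreen beads (10 ug/ml final) added 10 min; cleavage lowers signal.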
The depositor's hits bear a star; ? = inconclusive; / = no result given; [ ] = remark or other dose. Compounds with a hit are over-represented: about 17% of the library has one in this group of screens. Unless noted, calls come from the whole dose curve; as a rule, active = well fitted curve in the direction sought with a large enough effect; inconclusive = small, poorly fitted or top-dose-only effect, or another doubt; inactive = no such curve, though single readings can be large; an effect the other way counts as inactive or inconclusive. Potency is the fitted concentration of half-maximal effect.

SMILES	ClpP mod	TDP1 cell CPT	DT40 TDP1 no CPT	TDP1 block
OCc1cn(-c2ccccc2)nc1-c1ccc(-c2nn(-c3ccccc3)cc2CO)cc1	28µM*	?	10µM*	2%
COc1ccc(CNC(=O)c2sc3nc4n(c(=O)c3c2C)CCCCC4)cc1	2%	?	?	9%
COc1ccc(CN2C(=O)CSCC2(C)C(=O)NCc2ccccc2)cc1OC (stereo not given)	1%	4%	?	/
CCOC(=O)Nc1oc2ccccc2c(=O)c1C	5µM*	0%	-5%	4%
CCOc1ccccc1NC(=O)Cn1cc(C(=O)c2ccc(Cl)cc2)c(=O)c2ccc(C)nc21	1%	?	15µM*	6%
COC(=O)Cc1ccc(OC2(C)CCN(Cc3ccccc3OC(F)F)C2)cc1 (stereo not given)	-4%	-13%	?	/
O=C1O[C@@H]([C@H](O)CO)C(O)=C1O	-1%	21µM*	?	/
Cc1ccc(C)c(CC(=O)N2CCCCC2c2cc(C(=O)Nc3cccc(C#N)c3)no2)c1 (stereo not given)	-6%	23µM*	23µM*	/
O=C(NCc1nc2ccccc2[nH]1)C1=C[C@H](c2ccccc2)C[C@H](OCc2ccc(CO)cc2)O1	-9%	?	?	6%
CCN(CC(=O)Nc1ccccc1OC)Cc1csc(CC(=O)Nc2ccc(C)cc2)n1	/	26µM*	16µM*	2%
CCOc1ccc(NC(=O)Cn2cc(S(=O)(=O)N3CCN(c4ccccc4F)CC3)c3ccccc3c2=O)cc1	-17%	0%	-8%	5%
CCCCNC(=O)CSc1nc2cc3c(cc2c(=O)n1CCCC(=O)NCCc1ccc(OC)c(OC)c1)OCO3	-2%	0%	-3%	0%
CCOc1ccc(NS(=O)(=O)c2cc(Cl)ccc2OC)cc1	-5%	?	16µM*	6%
CC1=C(C(=O)O)N2C(=O)[C@@H](NC(=O)C(N)C3=CCC=CC3)[C@H]2SC1 (stereo not given in full)	/	/	/	9%[56.1 µM]
CCNc1ncc2nc(-c3ccccc3)c(=O)n(Cc3cccs3)c2n1	/	1%	-12%	/
C=CCONC(=O)c1cc(OCC(F)(F)F)ccc1OCC(F)(F)F	-1%	6%	-4%	-5%
O=C(Nc1ccccc1Br)C1CC(=O)N(c2ccc3c4c(cccc24)CC3)C1 (stereo not given)	-4%	23µM*	21µM*	5%
COc1ccccc1N(C)S(=O)(=O)c1ccc(C)c(C(=O)N2CCCCCC2)c1	1%	7.3µM*	7.3µM*	-10%
CC(=O)Nc1ccc(S(=O)(=O)N(C)Cc2cnn(C)c2)cc1	-28%	-29%	16µM*	3%
CCOc1cc(-c2cc(-c3ccccc3)nc(N)c2C#N)ccc1O	12%	23µM*	?	4%
CC(C)N1CCC1(C)C(=O)Nc1cc(-c2ccccc2)nn1C (stereo not given)	0%	-16%	-7%	/
CC(=O)N1CCCc2cc(S(=O)(=O)N(C)CC(=O)Nc3cccc(C)c3C)ccc21	-2%	?	?	1%
O=C(Nc1nc2ccccc2s1)C1CCCN1S(=O)(=O)c1ccc(Cl)cc1 (stereo not given)	-2%	-8%	-14%	7%
Cc1ccc2cc(CCNC(=O)c3ccc(S(=O)(=O)N4CCOCC4)cc3)c(=O)[nH]c2c1	-7%	?	-28%	4%
COc1ccc(-c2nc(CN3CCCCC3c3nccn3C)c(C)o2)c(C)c1C (stereo not given)	/	-7%	?	8%
SMILES	ClpP mod	TDP1 cell CPT	DT40 TDP1 no CPT	TDP1 block
COc1ccc(N2CCN(C(=O)CSc3ncnc4scc(-c5ccc(C)cc5)c34)CC2)cc1	-1%	?	16µM*	/
COCC(=O)Nc1cc(C(=O)N2CC3CC4CC(C3)CC2C4)c2c(c1)nc(-c1ccncc1)n2C	/	1%[9.04 µM]	?	/
O=C(CCl)NCCN1C(=O)S/C(=C\c2cccnc2)C1=O	/	?	?	3%
Fc1ccc(C(c2ccc(F)cc2)N2CCN(C/C=C/c3ccccc3)CC2)cc1	1%	3.7µM*	23µM*	5%
CCOC(=O)c1cc(C#N)c(N2CCN(C(=O)c3cccc(C(F)(F)F)c3)CC2)nc1C(F)(F)F	/	?	15µM*	-1%
c1ccc(CC2CCN(C3=Nc4cccc5cccc3c45)CC2)cc1	-5%	?	9.2µM*	7%
CCOC(=O)c1c(C2COc3ccccc3O2)csc1N (stereo not given)	-1%	-15%	-27%	7%
OC1CCCN(c2c3c(nc4cc(-c5cccc(Cl)c5)nn24)CCC3)C1 (stereo not given)	15%	18µM*	?	-2%
Cn1c(Sc2ccc(Cl)cc2)c(C=O)c2ccccc21	2%	?	21µM*	-4%
COc1ccc(/C=N/NC(=O)c2cnccn2)cc1O	3%	11%	-4%	-2%
Cc1[nH]c2ccc(C(=O)NC3CCCC3)cc2c1C	-9%	9%	12%	-6%[56.1 µM]
COc1ccccc1NC(=O)Cn1c(C)cc(=O)c2cccc(OC)c21	-1%	2.9µM*	4.6µM*	0%
COc1ccc(CCN(Cc2cc3cc4c(cc3[nH]c2=O)OCO4)C(C)=O)cc1OC	/	/	/	4%
O=C(Cc1ccc(S(=O)(=O)N2CCOCC2)s1)Nc1cc(C(F)(F)F)ccc1N1CCCC1	/	?	21µM*	-13%[0.505 µM]
Cc1ccc(S(=O)(=O)N(C)CCN(C)c2nc(-c3cccs3)nc3ccccc23)cc1	32µM*	?	20µM*	0%
COc1ccc(C(=O)C2CCCN(C(=O)C3=CCCC3)C2)c(C)c1 (stereo not given)	-2%	?	23µM*	1%
COc1ccc(-c2nc3cnc(Oc4cccc(Cl)c4)nc3n(C[C@H]3CCCO3)c2=O)cc1	/	-12%	-9%	/
Cc1ccc(N=C2C(=O)Nc3ccc(Br)cc32)cc1	/	18µM*	12µM*	/
Cn1c(NCc2ccc3occc3c2)nc2cc(-c3cccc(C(F)(F)F)c3)sc2c1=O	-1%	-18%	-29%	/
CN1CCN(NC(=O)c2cc(-c3ccccn3)nc3ccccc23)CC1	0%	14%	-10%	5%
CC(C(=O)NC1CCCC1)N(C(=O)c1ccc(-c2ccccc2)[nH]1)c1ccccc1F (stereo not given)	32µM*	-18%	?	7%
CC(=O)Nc1ccc(S(=O)(=O)NCCC(=O)OCc2ccccc2F)cc1	0%	-22%	-1%	1%
CC(C)Oc1ccc(CCN=C(N)N=C(N)N)cc1Cl	0%	10µM*	12µM*	0%
Cc1ccc(CNC(=O)CSCc2nc(-c3cccc(C)c3)oc2C)cc1	-8%	?	?	6%
